The campaign covered roughly 5,500 compounds. About 2,000 (36%) were called active. Roughly 18% stayed inconclusive and do not appear here. Rule as the data show it: active = normalized growth mostly below about 0.91 (no sharp cut-off); inconclusive = no clear call, values can overlap the other calls; inactive = mostly above about 0.92. Some of the results follow.
Assay: chemical genetic growth profiling, strain panel (AID 1159580);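 also: tested at 20 µM; growth read once vehicle control cultures reached saturation at 30 °C; 1 = growth at the plate median or of vehicle wells; lower values mean less growth of the strain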
Conditions: growth OD

Measured: normalized growth

CC(CCC(=O)O)[C@H]1CCC2C3CC[C@@H]4CCCC[C@]4(C)C3CC[C@@]21C (some centres undefined)
inactive: S. cerevisiae deletion strains, locus YJR043C, strain POL32, stronger effect = lower value 1.02 | S. cerevisiae deletion strains, locus YJR066W, strain TOR1, stronger effect = lower value 1.06 | S. cerevisiae deletion strains, locus YJR075W, strain HOC1, stronger effect = lower value 0.999 | S. cerevisiae deletion strains, locus YKL009W, strain mrt4, stronger effect = lower value 0.95 | S. cerevisiae deletion strains, locus YKL068W, stronger effect = lower value 0.989 | S. cerevisiae deletion strains, locus YKL085W, strain MDH1 (second series), stronger effect = lower value 0.986 | S. cerevisiae deletion strains, locus YKL085W, strain MDH1, stronger effect = lower value 0.986 | S. cerevisiae deletion strains, locus YKL160W, strain elf1, stronger effect = lower value 1.02 | S. cerevisiae deletion strains, locus YKL190W, strain CNB1, stronger effect = lower value 0.998 | S. cerevisiae deletion strains, locus YKR001C, strain vps1, stronger effect = lower value 0.998 | S. cerevisiae deletion strains, locus YKR026C, strain gcn3, stronger effect = lower value 1.01 | S. cerevisiae deletion strains, locus YKR091W, strain srl3, stronger effect = lower value 1 | S. cerevisiae deletion strains, locus YLL001W, strain dnm1, stronger effect = lower value 1.01 | S. cerevisiae deletion strains, locus YLL026W, stronger effect = lower value 0.988 | S. cerevisiae deletion strains, locus YLL041C, strain sdh2, stronger effect = lower value 1 | S. cerevisiae deletion strains, locus YLR027C, strain aat2, stronger effect = lower value 0.995 | S. cerevisiae deletion strains, locus YLR039C, strain RIC1, stronger effect = lower value 1.05 | S. cerevisiae deletion strains, locus YLR058C, strain SHM2, stronger effect = lower value 0.999 | S. cerevisiae deletion strains, locus YLR102C, strain apc9, stronger effect = lower value 0.984 | S. cerevisiae deletion strains, locus YLR113W, strain HOG1, stronger effect = lower value 0.977 | S. cerevisiae deletion strains, locus YLR221C, strain rsa3, stronger effect = lower value 1.02 | S. cerevisiae deletion strains, locus YLR258W, strain gsy2, stronger effect = lower value 1 | S. cerevisiae deletion strains, locus YLR262C, strain YPT6 (second series), stronger effect = lower value 1.05 | S. cerevisiae deletion strains, locus YLR262C, strain YPT6, stronger effect = lower value 1.1 | S. cerevisiae deletion strains, locus YLR268W, strain sec22, stronger effect = lower value 0.979 | S. cerevisiae deletion strains, locus YLR320W, strain mms22, stronger effect = lower value 1.05 | S. cerevisiae deletion strains, locus YLR330W, strain CHS5, stronger effect = lower value 0.999 | S. cerevisiae deletion strains, locus YLR342W, strain FKS1 (second series), stronger effect = lower value 0.956 | S. cerevisiae deletion strains, locus YLR342W, strain FKS1, stronger effect = lower value 1.04 | S. cerevisiae deletion strains, locus YLR357W, strain rsc2, stronger effect = lower value 0.997 | S. cerevisiae deletion strains, locus YLR370C, strain arc18, stronger effect = lower value 1.01 | S. cerevisiae deletion strains, locus YLR371W, strain rom2, stronger effect = lower value 0.986 | S. cerevisiae deletion strains, locus YLR384C, strain iki3, stronger effect = lower value 1 | S. cerevisiae deletion strains, locus YLR418C, strain cdc73, stronger effect = lower value 0.975 | S. cerevisiae deletion strains, locus YML016C, strain PPZ1, stronger effect = lower value 1 | S. cerevisiae deletion strains, locus YML032C, strain rad52, stronger effect = lower value 0.992 | S. cerevisiae deletion strains, locus YML120C, strain ndi1, stronger effect = lower value 1.01 | S. cerevisiae deletion strains, locus YML124C, strain tub3, stronger effect = lower value 0.988 | S. cerevisiae deletion strains, locus YMR058W, strain fet3, stronger effect = lower value 1.01 | S. cerevisiae deletion strains, locus YMR078C, strain ctf18, stronger effect = lower value 1 | S. cerevisiae deletion strains, locus YMR125W, strain sto1, stronger effect = lower value 1.02 | S. cerevisiae deletion strains, locus YMR129W, stronger effect = lower value 1 | S. cerevisiae deletion strains, locus YMR205C, strain PFK2, stronger effect = lower value 1.03 | S. cerevisiae deletion strains, locus YMR223W, strain ubp8, stronger effect = lower value 0.994 | S. cerevisiae deletion strains, locus YMR231W, strain pep5, stronger effect = lower value 0.998 | S. cerevisiae deletion strains, locus YMR307W, strain GAS1, stronger effect = lower value 0.985 | S. cerevisiae deletion strains, locus YNL067W, strain RPL9B, stronger effect = lower value 1.02 | S. cerevisiae deletion strains, locus YNL071W, strain lat1, stronger effect = lower value 1.01 | S. cerevisiae deletion strains, locus YNL209W, strain ssb2, stronger effect = lower value 1.02 | S. cerevisiae deletion strains, locus YNL233W, strain BNI4, stronger effect = lower value 1.01 | S. cerevisiae deletion strains, locus YNL248C, strain rpa49, stronger effect = lower value 1.01 | S. cerevisiae deletion strains, locus YNL250W, strain rad50, stronger effect = lower value 0.982 | S. cerevisiae deletion strains, locus YNL271C, strain bni1, stronger effect = lower value 0.986 | S. cerevisiae deletion strains, locus YNL298W, strain CLA4, stronger effect = lower value 0.981 | S. cerevisiae deletion strains, locus YNL307C, strain MCK1, stronger effect = lower value 0.987 | S. cerevisiae deletion strains, locus YNL322C, strain KRE1 (second series), stronger effect = lower value 1.01 | S. cerevisiae deletion strains, locus YNL322C, strain KRE1, stronger effect = lower value 0.997 | S. cerevisiae deletion strains, locus YNR049C, strain mso1, stronger effect = lower value 0.998 | S. cerevisiae deletion strains, locus YNR052C, strain pop2, stronger effect = lower value 0.985 | S. cerevisiae deletion strains, locus YOL012C, strain htz1 1.54 | S. cerevisiae deletion strains, locus YOL147C, strain pex11, stronger effect = lower value 0.993 | S. cerevisiae deletion strains, locus YOR001W, strain rrp6, stronger effect = lower value 1.02 | S. cerevisiae deletion strains, locus YOR061W, strain CKA2, stronger effect = lower value 0.99 | S. cerevisiae deletion strains, locus YOR069W, strain VPS5, stronger effect = lower value 0.993 | S. cerevisiae deletion strains, locus YOR070C, strain gyp1, stronger effect = lower value 0.994 | S. cerevisiae deletion strains, locus YOR080W, strain dia2, stronger effect = lower value 0.998 | S. cerevisiae deletion strains, locus YOR083W, strain WHI5, stronger effect = lower value 1.02 | S. cerevisiae deletion strains, locus YOR106W, strain vam3, stronger effect = lower value 1.02 | S. cerevisiae deletion strains, locus YOR136W, strain idh2, stronger effect = lower value 0.986 | S. cerevisiae deletion strains, locus YOR144C, strain elg1, stronger effect = lower value 0.992 | S. cerevisiae deletion strains, locus YOR184W, strain ser1, stronger effect = lower value 0.992 | S. cerevisiae deletion strains, locus YOR231W, strain MKK1, stronger effect = lower value 0.969 | S. cerevisiae deletion strains, locus YOR265W, strain rbl2, stronger effect = lower value 1 | S. cerevisiae deletion strains, locus YOR270C, strain vph1, stronger effect = lower value 1.01 | S. cerevisiae deletion strains, locus YOR290C, strain snf2, stronger effect = lower value 1.01 | S. cerevisiae deletion strains, locus YOR316C, strain cot1, stronger effect = lower value 0.985 | S. cerevisiae deletion strains, locus YPL051W, strain arl3, stronger effect = lower value 1.01 | S. cerevisiae deletion strains, locus YPL055C, strain LGE1, stronger effect = lower value 0.991 | S. cerevisiae deletion strains, locus YPL078C, strain atp4, stronger effect = lower value 1.01 | S. cerevisiae deletion strains, locus YPL106C, strain sse1, stronger effect = lower value 1.03 | S. cerevisiae deletion strains, locus YPL240C, strain hsp82, stronger effect = lower value 0.998 | S. cerevisiae deletion strains, locus YPL256C, strain CLN2, stronger effect = lower value 0.94 | S. cerevisiae deletion strains, locus YPR119W, strain clb2, stronger effect = lower value 0.993 | S. cerevisiae deletion strains, locus YPR141C, strain kar3, stronger effect = lower value 0.986 | S. cerevisiae deletion strains, locus YPR163C, strain tif3, stronger effect = lower value 1.01 | S. cerevisiae deletion strains, locus YPR167C, strain met16, stronger effect = lower value 0.971 | S. cerevisiae deletion strains, strain wtn01, stronger effect = lower value 0.965 | S. cerevisiae strains, strain wild type, stronger effect = lower value 0.995
active: S. cerevisiae deletion strains, locus YNL183C, strain NPR1, stronger effect = lower value 1.11 [resistant]
